Screens as filed in PubChem.
EWS-Fli block = inhibitors of EWS/Fli oncoprotein transcriptional activity | inhibition, % at 12.6 µM | AID 651661 | actives 0.67% (n = 350,000) | A673 NR0B1-luciferase reporter, viability-normalised;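 active = mean inhibition of at least 50% after viability correction, with every replicate also passing that limit; inconclusive = mean reaches 50% but only one of two replicates passes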;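 also: firefly luciferase signal divided by Alamar Blue viability fluorescence both relative to DMSO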
Wnt act = Wnt/beta-catenin pathway activation; activation, % at 9.35 µM; actives 1.2% (n = 300,000); Wnt/beta-catenin reporter cell assay, activator, plate reader; AID 743398; in the data active = activation above about 30%, passing the limit was not always enough; inconclusive = no clear call, values can overlap the other calls
MITF TRPM1 inh = inhibitors of MITF-driven TRPM1 promoter in melanoma cells. SK-MEL-5 TRPM1 promoter luciferase, 24 h. actives 0.83% (n = 330,000). inhibition, % at 12.5 µM;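 active = mean inhibition across replicates of 60% or more, whatever share of single replicates reaches that level; inconclusive = some that reach 60%, reason not given; inactive = mean inhibition across replicates below 60%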
MITF TRPM1 HTS = activators of MITF-driven TRPM1 promoter activity in SK-MEL-5 cells | activation, % at 12.5 µM | actives 0.75% (n = 300,000) | SK-MEL-5 TRPM1-promoter luciferase, 24 h; % of positive control, neutral wells = 0;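 active = mean activation of at least 80% with every replicate also reaching 80%; inconclusive = mean reaches 80% but some replicate falls short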
PAX8 reporter = lowers PAX8-driven luciferase in RMG-I cells; RMG-I TPO-luciferase reporter, SteadyGlo, 24 h; inhibition, % at 12.6 µM; actives 1.2% (n = 360,000);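 active = mean replicate inhibition at least 60% with every replicate also reaching 60%; inconclusive = only one of the two criteria is met; inactive = mean below 60% and not all replicates reaching 60%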;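 also: luciferase light reporting Pax8 driven TPO promoter activity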
esBAF inh = blocks esBAF chromatin remodeling in mouse ES cells. AID 602393. reporter increase, % at 12.5 µM. Bmi1-luciferase knock-in reporter, 24 h; 100% = twice the neutral-well signal. actives 2% (n = 350,000); in the data active = activation above about 40%; inconclusive = no clear call, values can overlap the other calls;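 also: a rise in the Bmi1 reporter signal indicates esBAF inhibition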
A number is an active result; i = inactive; ? = inconclusive; nt = not tested or not shown; ! = not active in a repeat. This is a sample that favours compounds with a hit; in the whole collection about 4% have one here.

SMILES | EWS-Fli block | Wnt act | MITF TRPM1 inh | MITF TRPM1 HTS | PAX8 reporter | esBAF inh
COc1ccc(CN(C)C[C@H]2Oc3c(NS(=O)(=O)c4ccc(C)cc4)cccc3C(=O)N([C@@H](C)CO)C[C@H]2C)cc1 | i | nt | nt | nt | i | nt
FC(F)Sc1ccc(-n2c(-c3ccc(Cl)cc3)c[n+]3c2CCC3)cc1 | i | i | i | i | 67 | nt
COc1cccc(S(=O)(=O)Nc2ccc3c(c2)OC[C@H](C)NC[C@@H](C)[C@@H](OC)CN(C)C3=O)c1 | i | nt | nt | nt | nt | i
O=C(Nc1ccc2c(c1)CCC2)C1CCCN(c2ncccn2)C1 (stereo unspecified) | nt | nt | i | 85.7 | nt | 62.0
COC(=O)c1ccc([C@@H]2C=C(C(=O)N3CCN(Cc4ccc5c(c4)OCO5)CC3)O[C@H](OCc3ccc(CO)cc3)C2)cc1 | i | nt | nt | nt | nt | nt
NC(=O)N/N=C/c1sc(N2CCCCC2)nc1-c1cccs1 | i | i | i | i | i | i
COc1ccc2c3c([nH]c2c1)[C@H](CO)N(C(C)=O)CC31CN(C(C)=O)C1 | i | nt | nt | nt | nt | nt
CC(/C=C1\SC(=S)N(CCC(=O)Nc2ccc(O)cc2)C1=O)=C\c1ccccc1 | i | i | i | i | 73.7 | i
COc1ccc(S(=O)(=O)N(C)C[C@H]2OCCCC[C@@H](C)Oc3ccc(NS(=O)(=O)c4cn(C)cn4)cc3C(=O)N([C@H](C)CO)C[C@H]2C)cc1 | nt | nt | nt | nt | i | i
COc1ccc(NC(=O)Nc2ccc3c(c2)C(=O)N([C@@H](C)CO)C[C@H](C)[C@H](CN(C)S(=O)(=O)c2ccc(Cl)cc2)OCCCC[C@@H](C)O3)cc1 | i | nt | nt | nt | i | i
CCc1cc(C(=O)NNC(=S)Nc2cccc(C)c2)cs1 | nt | 38.9 | i | nt | i | 50.0
COc1ccc2cc(C(=O)N3CCc4ccccc43)[nH]c2c1 | i | 46 | i | i | i | i
CCc1ccc(NC(=O)Cn2c3[n+](c4c(F)c(F)ccc42)CCCCC3)cc1 | i | i | i | i | 76 | nt
O=C(N[C@H]1/C=C\[C@@H](O)CCCC1)OCc1ccccc1 | i | i | i | 97.8 | i | 69.5
CNC(=O)C[C@H]1CC[C@H]2[C@H](COc3ccc(NC(=O)Nc4cccc(Cl)c4)cc3C(=O)N2C)O1 | i | nt | nt | nt | i | i
Oc1ccc(CN2CCCCC2)c2cccnc12 | i | i | i | i | nt | i
O=[N+]([O-])c1ccc(-c2cnc3ccccc3n2)cc1 | i | i | i | nt | i | 55
C[C@@H](NC(=O)C[C@@H]1C[C@@H]2c3cc(NS(C)(=O)=O)ccc3O[C@@H]2[C@@H](CO)O1)c1ccccc1 | i | nt | nt | nt | i | i
O=C(Nc1ccccc1)N1CCCCN2[C@@H](CO)[C@H](c3ccc(C#Cc4cccnc4)cc3)[C@@H]2C1 | i | nt | nt | nt | i | nt
N/C(=N\OC(=O)COc1ccc(Br)cc1)c1cccnc1 | nt | i | i | i | i | nt
CCS(=O)(=O)N1CCC2(CC1)CN(C(=O)c1ccc(F)cc1)[C@@H](CO)c1[nH]c3cc(OC)ccc3c12 | i | nt | nt | nt | i | nt
C[C@H](CO)N1C[C@H](C)[C@@H](CN(C)Cc2ccc3c(c2)OCO3)Oc2ccc(NC(=O)CCN3CCOCC3)cc2C1=O | i | nt | nt | nt | i | i
Cc1noc(C)c1S(=O)(=O)Nc1ccc2c(c1)C(=O)N([C@H](C)CO)C[C@@H](C)[C@@H](CN(C)S(=O)(=O)c1ccc(Cl)cc1)OCCCC[C@H](C)O2 | i | nt | nt | nt | 70 | i
COc1cc(Cl)ccc1OCc1cc(C(=O)N2CCN(C)CC2)no1 | nt | i | i | i | i | i
O=C(NCc1ccc2c(c1)OCO2)C(C(=O)c1ccccc1)n1cc(Cl)ccc1=O (stereo unspecified) | i | i | i | i | 84.8 | nt
SMILES | EWS-Fli block | Wnt act | MITF TRPM1 inh | MITF TRPM1 HTS | PAX8 reporter | esBAF inh
CCCNC(=O)N[C@@H]1CC[C@@H](CCn2cc(C3CCCC3)nn2)O[C@@H]1CO | i | nt | nt | nt | i | i
Cc1ccccc1NC(=O)/C=C/c1ccc([N+](=O)[O-])s1 | nt | nt | 92.5 | i | nt | nt
C[C@H](CO)N1C[C@H](C)[C@@H](CN(C)Cc2ccccc2)Oc2ccc(NS(=O)(=O)c3ccccc3)cc2C1=O | i | nt | nt | nt | i | i
O=C(Nc1ccccc1Cl)c1ccn[nH]1 | nt | nt | i | i | nt | 51.9
C[C@H](CO)N1C[C@H](C)[C@H](CN(C)CC2CC2)OCCCC[C@H](C)Oc2ccc(NC(=O)Nc3ccc(C(F)(F)F)cc3)cc2C1=O | i | nt | nt | nt | 72.6 | nt
C[C@H](CO)N1C[C@H](C)[C@@H](CN(C)S(=O)(=O)c2cn(C)cn2)Oc2c(NC(=O)Nc3ccc4c(c3)OCO4)cccc2C1=O | i | i | i | i | i | 50!
Cc1ccc(OCCN2C(=O)c3ccccc3C2=O)cc1 | nt | nt | i | i | nt | i
CO[C@@H]1CN(C)C(=O)c2cc(NC(=O)NC3CCCCC3)ccc2OC[C@H](C)N(C(C)=O)C[C@@H]1C | i | nt | nt | nt | nt | i
COc1ccc(COc2cc(-c3cccc(OC)c3)nc3ccc(NC(=O)c4ccc(Cl)cc4)cc23)cc1 | 57 | i | i | i | i | i
Cc1ccc(S(=O)(=O)N2Cc3ccccc3CC2C(=O)Nc2ccc3c(c2)OCO3)cc1 (stereo unspecified) | nt | nt | i | i | nt | 66
CO[C@H]1CN(C)C(=O)c2cc(NC(=O)Nc3cccc(Cl)c3)ccc2OC[C@H](C)NC[C@H]1C | i | nt | nt | nt | i | i
O=C(NC[C@H]1CC[C@@H]2[C@@H](CN2C(=O)CN2CCOCC2)O1)NC1CCCCC1 | i | nt | nt | nt | i | nt
COc1ccc2c3c(n(C)c2c1)[C@@H](CO)N(C(=O)Nc1ccc(F)cc1)CC31CCN(S(=O)(=O)c2cccc(F)c2)CC1 | i | nt | nt | nt | nt | nt
COc1cccc(/C=C2\SC(=S)N(CCCC(=O)Nc3cc(C)on3)C2=O)c1 | i | i | i | i | nt | i
CC(=O)c1cccc(NC(=O)/C=C/c2ccc([N+](=O)[O-])s2)c1 | i | i | 92.0 | i | i | nt
COc1ccc(-c2noc(-c3ccc(Br)o3)n2)cc1OC | nt | i | i | nt | nt | 54.0
O=C(Nc1ccccn1)c1ccc(Cl)c(S(=O)(=O)N2CCCCCC2)c1 | i | i | i | i | i | 83
Cc1ccc(/C(=N/Nc2ncnc3ccccc23)C(=O)O)cc1 | i | 44 | i | i | i | 52
CO[C@H]1CN(C)C(=O)c2ccc(NC(=O)Nc3cccc(F)c3)cc2OC[C@H](C)N(C)C[C@@H]1C | i | nt | nt | nt | i | nt
C[C@@H]1CN([C@H](C)CO)C(=O)c2cc(C#CC(C)(C)O)cnc2O[C@H]1CN(C)Cc1cccc(F)c1 | i | nt | nt | nt | i | i
COc1ccccc1C1=NC(c2ccc(C)cc2)N=C1C (stereo unspecified) | i | 52 | i | i | i | nt
O=C(NC(=S)NCCc1ccccc1)C1CCCCC1 | i | i | i | i | i | i
CC(C)NC(=O)N1[C@H](CO)[C@@H](c2ccccc2)[C@@H]1CNC(=O)CN(C)C | i | nt | nt | nt | i | i
CC(C)C[C@H](NC(=O)c1nc[nH]c1C(=O)N[C@@H](CC(C)C)C(=O)OC(C)(C)C)C(=O)OC(C)(C)C | i | i | nt | nt | 66 | i
NCC[C@H]1CC[C@@H](NC(=O)C2CCCC2)[C@H](CO)O1 | i | nt | nt | nt | i | i
C[C@@H]1CN([C@H](C)CO)C(=O)Cc2cc(N(C)C)ccc2O[C@@H]1CN(C)Cc1ccc(C(=O)Nc2ccccc2N)cc1 | i | nt | nt | nt | 62.2 | i
CN1C(=O)c2cc(NS(=O)(=O)c3cccc(F)c3)ccc2OC[C@@H]2O[C@@H](CC(=O)N3CCc4ccccc4C3)CC[C@H]21 | i | nt | nt | nt | i | i
Cc1ccccc1NC(=O)c1ccc(OCC(=O)Nc2ccccc2F)cc1 | i | i | i | i | i | nt
Cc1ccc(NC(=S)Nc2cc(C)on2)cc1 | i | 48.9 | nt | nt | i | i
